# Results taken from PubChem BioAssay AID504706 (National Center for Advancing Translational Sciences (NCATS), 2011).
# The campaign covered roughly 320,000 compounds. About 200 (0.062%) were called active. Entries that show only a call come without a potency. Not shown: some 6% with an inconclusive outcome. The sample holds actives, similar compounds and a random draw of the others, so the mix is not that of the screen. Calls follow the shape of the dose curve; as a rule, active = well fitted activation curve with a large enough effect; inconclusive = small, poorly fitted or top-dose-only effect; inactive = no such curve, though single readings can be large or run the other way.
# Assay: qHTS assay for re-activators of p53 using a Luc reporter; also: nearly all actives have a fitted effect of over 45% in size
# Conditions: H1299 p53-A138V BP100-luciferase reporter, luminescence, 24 h; series mostly up to 92.2 µM
# Source text: The p53 tumor suppressor plays a key role in suppression of tumorigenesis and in human carcinogenesis. It is frequently found inactivated in human cancers, mainly by point mutation. These point mutations are found in a wide variety of human cancers and a majority of them affect the DNA binding domain of the protein. The point mutations either alter native p53 conformation or abolish DNA contact. Additionally, cancer cells with p53 mutations are more resistant to chemo-radiation therapies. In order to find activators to reactivate this important protein, a cell-based screen for p53-dependent luciferase-reporter expression was developed. A p53-null H1299 lung cancer cell line was stably co-transfected with a temperature sensitive p53 mutant, p53-A138V, and a p53-responsive BP100-luciferase reporter. This cell model has previously been characterized in a gene chip profiling experiment for p53 activation. By lowering the culture temperature from 37 deg C (mutant p53 conformation) to 32 deg C (w.t. p53 conformation), a 30-60 fold increase in activation of luciferase activity is observed. At assay temperate, 37 deg C, basal reporter expression is very low and after the addition of detection reagent, a luminescent read-out is carried out. NIH Chemical Genomics Center [NCGC] NIH Molecular Libraries Probe Production Centers Network [MLPCN] MLPCN Grant: DA031088-01A1 Assay Provider (PI): Yi Sung, University of Michigan at Ann Arbor
# 5ul of 1000 cells per well are dispensed in all wells except column 4, into white solid-bottom TC-treated Kalypsys plates. The cells are kept in Opti-MEM and supplemented with 10% FBS and dispensed using a Multidrop (Thermo). Then using the Kalypsys pin-tool, 23nl of compounds are pinned. The compounds are starting concentration at 10mM, with 1:5 dilution, 4 points, and the control compound nocodazole is pinned in column 1 at 25mM, 1:3 dilution, in duplicate, 25mM nocodazole is pinned in column 2. Please note, all concentrations are working concentrations. 5ul of 1pM purified luciferase enzyme is dispensed using the Kalypsys dispenser in column 4. Plates are incubated for 24 hrs at 37 deg C, 5% CO2, and 95% humidity. Then 4ul of the detection reagent Amplite (ABD Bioquest) is added using the Kalypsys dispenser. Plates are incubated for 10 min at ambient room temperature and are then read on the ViewLux (Perkin Elmer) using a clear filter for a luminescent read-out.
# Potency is read from the fitted curve at half-maximal effect.
row,Compound,Potency
1,CN(c1ccccc1)S(=O)(=O)c1cc(C(=O)N2CCN(c3ncccn3)CC2)ccc1Cl,inactive
2,CCN(CC(=O)NC(C)C)C(=O)c1cc(S(=O)(=O)N2CCCCC2)ccc1N1CCCCC1,inactive
3,COc1ccc(Br)cc1CN(C)C(=O)C1CC(=O)N(C2CCCC2)C1 (configuration not stated),inactive
4,CC1CCN(C(=O)CCNC(=O)c2ccccc2)CC1,inactive
5,CC(=O)C[C@H](O)CC(=O)[C@@H]1OC(=O)[C@@H](C)C/C=C\Cc2ccccc21,inactive
6,Oc1ccc(/C=N/Nc2ccc(C(F)(F)F)cn2)cc1O,inactive
7,COc1cc(/C=C/C(=O)Nc2ccc(OC)c(S(=O)(=O)N3CCOCC3)c2)ccc1OCC#N,inactive
8,CCn1c(=S)[nH]c2cc(S(=O)(=O)N3CCOCC3)ccc21,inactive
9,C[C@@H]1CN([C@@H](C)CO)C(=O)c2cccc(NS(=O)(=O)c3ccc(F)cc3)c2O[C@H]1CN(C)C(=O)NC1CCCCC1,inactive
10,O=C(NOCc1ccccc1)c1cccc([N+](=O)[O-])c1,inactive
11,Oc1ccccc1-c1cc(-c2ccc(Cl)cc2)n[nH]1,2.82 µM (active)
12,COc1ccc(CNC(=O)C[C@H]2C[C@H](C(=O)N3CCOCC3)[C@@]3(C)c4[nH]c5cc(CCC(=O)N(C)C)ccc5c4CCN3C2=O)cc1OC,inactive
13,O=C(N[C@H]1C/C=C\C(c2ccc(F)cc2)N(Cc2ccccc2)C(=O)C1)OCC1c2ccccc2-c2ccccc21 (some centres not stated),inactive
14,COc1ccc2[nH]c3c(c2c1)CCN1C(=O)C(CC(=O)NCc2cccc(C(F)(F)F)c2)C[C@H](C(=O)N2CCOCC2)[C@@]31C (some centres not stated),inactive
15,CC1Sc2ccc(C(=O)NCc3ccccc3Cl)cc2NC1=O (configuration not stated),inactive
16,CN(C)C(=O)CCc1ccc2c3c([nH]c2c1)[C@]1(C)[C@@H](C(=O)N2CCOCC2)C[C@H](CC(=O)NCCc2ccccn2)C(=O)N1CC3,inactive
17,CC1(C)CC[C@@]2(C(=O)O)C(C1)C1=CCC3[C@@]4(C)CC[C@H](O)C(C)(C)C4CC[C@@]3(C)[C@]1(C)C[C@H]2O (some centres not stated),inactive
18,Cc1ccc(NC(=O)c2cc(-c3ccccc3O)n[nH]2)cc1C,inactive
19,O=C(Nc1cccc(S(=O)(=O)N2CCCCC2)c1)c1cncc(Br)c1,inactive
20,CCC(C)c1ccc(NC(=O)COC(=O)C2CCCC2)cc1 (configuration not stated),inactive
21,CC(C)N(C(=O)[C@H]1C[C@H](CC(=O)NCCC2=CCCCC2)C(=O)N2CCc3c([nH]c4cc(CCC(=O)N(C)C)ccc34)[C@]12C)C(C)C,inactive
22,COc1cc(/C=C2\Oc3ccc(C#Cc4ccc(O)cc4)cc3C2=O)cc(OC)c1,inactive
23,Cc1cccc(C)c1Nc1nnc(SCC(=O)NCCCN2CCCC2=O)s1,inactive
24,Cc1onc(-c2ccccc2)c1C(=O)N1CCN(S(=O)(=O)c2ccccc2C(F)(F)F)CC1,inactive
25,C=CCC[C@@H](Cc1ccc(F)cc1)C(=O)OC[C@@H](C)NC(=O)[C@H](CC=C)CC(=O)N(CCO)Cc1ccccc1,inactive
26,O=C1CCC/C=C/C[C@@H](CC(=O)N(CCO)Cc2ccccc2)C(=O)NC[C@H](c2ccccc2)O1,inactive

row,Compound,Potency
1,O=C1NC(Cc2ccc(O)cc2)c2nc3ccc(Cl)cc3c(=O)n2-c2ccccc21 (configuration not stated),inactive
2,CC[C@]12c3[nH]c4cc(CCC(=O)N(C)C)ccc4c3CCN1C(=O)[C@@H](CC(=O)NCCCN(C)C)C[C@@H]2C(=O)N1CCN(C(=O)c2ccco2)CC1,inactive
3,O=C(COC(=O)c1ccncc1)Nc1ccc2c(c1)OCO2,inactive
4,O=C(NCCc1ccccc1)c1ccc2c(c1)N(Cc1ccccc1)CCS2,inactive
5,COc1ccc(/C=C/C(=O)OCC(=O)NC2CCCCCC2)cc1OC,inactive
6,Cc1ccc(S(=O)(=O)N2C[C@@H]3CCCC[C@@H]3[C@@H](C)[C@H]2c2cn(Cc3ccccc3)c3ccc(F)cc23)cc1,inactive
7,CC(=O)Nc1ccc(S(=O)(=O)Nc2ccc(N3CCCCC3)cc2)cc1,inactive
8,CC1O[C@H](OC2C(COC3OC(CO)C(O)[C@H](O)C3O)OC(OC3CC[C@]4(C)C(CC[C@@]5(C)[C@@H]4C=C[C@]46OC[C@@]7(CCC(C)(C)C[C@H]74)C(O)C[C@@]56C)C3(C)C)C(O)C2O)C(O)C(O)C1O (some centres not stated),inactive
9,Cc1cc(NC(=O)CSCC(=O)NC(C)c2ccccc2)no1 (configuration not stated),inactive
10,CN(C(=O)CSc1cccc[n+]1[O-])C1CCCCC1,inactive
11,O=C(NCC#CCSc1nnc(-c2cccc3ccccc23)o1)c1cccs1,inactive
12,Cc1cc(N)n2nc(-c3ccc(C(C)(C)C)cc3)cc2n1,11.2 µM (active)
13,C[C@@H]1CN([C@H](C)CO)C(=O)c2cc(NC(=O)NC3CCCCC3)ccc2O[C@H]1CN(C)S(C)(=O)=O,inactive
14,Cc1nc2cc(-c3ccc(F)cc3)nn2c(N2CCOCC2)c1C,inactive
15,COC(=O)c1ccc(CNC(=O)c2ccc(S(=O)(=O)N3CCCCCC3)cc2)cc1,inactive
16,O=C(O)/C=C/c1ccc2c(c1)OCCO2,inactive
17,O=C1CCC/C=C\C[C@@H](CC(=O)N(CCO)Cc2ccccc2)C(=O)NCCO1,inactive
18,CC[C@]12c3[nH]c4ccc(Cl)cc4c3CCN1C(=O)[C@@H](CC(=O)NCCCOC)C[C@@H]2C(=O)N1CCN(C(=O)c2ccco2)CC1,inactive
19,O=C1[C@@H](c2ccccc2)[C@@H](c2ccccc2)N1c1cccnc1,inactive
20,CC1O[C@@H](OC2C(O)C(C)O[C@H](OC(=O)[C@]34CCC(C)(C)C[C@H]3C3=CCC5[C@@]6(C)CC(O)C(O[C@@H]7OC(CO)C(O)[C@@H](O)[C@@H]7O)[C@@](C)(C(=O)O)C6CC[C@@]5(C)[C@]3(CO)CC4)C2O[C@H]2OC(C)[C@@H](O[C@@H]3OCC(O[C@@H]4OC(CO)C(O)[C@H](O)C4O)[C@@H](O)[C@@H]3O)[C@H](O)C2O)C(O)C(O)C1O (some centres not stated),inactive
21,CC[C@]1(C(=O)OC)[C@H]2C(=O)N(C)C(=O)[C@H]2[C@H]2CN(C)C(=NCc3ccccc3)N21,inactive
22,O=C(C[C@@H]1C/C=C\CCC(=O)OC[C@@H]2CCCN2C1=O)NCCO,inactive
23,Cc1nn(-c2ccccc2)c(Cl)c1/C=C/C(=O)c1ccc(O)cc1,22.4 µM (active)
24,O=C(COc1ccc(F)cc1Br)NCC1COc2ccccc2O1 (configuration not stated),inactive
25,COc1ccc(C(=O)Nc2cc(S(=O)(=O)N3CCCC3)ccc2Cl)cc1,inactive
26,COc1cccc(/C(C)=N/Nc2ncc(Cl)cc2Cl)c1,5.01 µM (active)
